These results are taken from PubChem BioAssay (Tox21).

The nature of assay [1]: qHTS assay to identify small molecule antagonists of the estrogen related receptor (ERR) signaling pathway from Tox21 library - cell viability counter screen (AID 1224834). Note: nearly all actives have a fitted effect of over 30% in size. Note: potency is the fitted concentration of half-maximal effect. The method, boiled down:
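Seeded ERR cells were rested 6 h at 37 C/5% CO2 before compounds, positive and negative controls or DMSO were added. Incubation continued for 17.5 h, and viability was then quantified by CellTiter-Fluor fluorescence.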
A general note: qHTS replaces the single test concentration by a dilution series.

The target of assay [2] is Luciferin 4-monooxygenase (Photinus pyralis) (UniProt P08659). The experiment in a line: qHTS assay to identify small molecule inhibitors of firefly luciferase (AID 1224835). Note: nearly all actives have a fitted effect of over 25% in size. Note: potency is the fitted concentration of half-maximal effect. The method, boiled down:
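Biochemical qHTS: compounds run as interplate titrations against purified firefly enzyme, with D-luciferin and ATP each at its KM concentration. Light output recorded by CCD imaging.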

Assay [3] can be described thus: qHTS assay to identify small molecule agonists of the constitutive androstane receptor (CAR) signaling pathway - cell viability counter screen (AID 1224836). Note: nearly all actives have a fitted effect of over 45% in size. Note: potency is the fitted concentration of half-maximal effect. The method, boiled down:
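Cells were seeded and incubated 4 hrs. Compounds were added across 15 concentrations together with PK11195 at 0.75 uM final. Plates were incubated 23 hrs at 37 C. CellTiter-Fluor was added and fluorescence measured.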

Assay [4] in a line: qHTS assay to identify small molecule antagonists of the constitutive androstane receptor (CAR) signaling pathway - cell viability counter screen (AID 1224837). Note: nearly all actives have a fitted effect of over 45% in size. Note: potency is the fitted concentration of half-maximal effect. The method, boiled down: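 To flag cytotoxic false antagonists, HepG2 hCAR/CYP2B6-2.2kb cells were treated 23 hr with 15-concentration compound series and 50 nM CITCO at 37 C/5% CO2; CellTiter-Fluor fluorescence was the measured end point.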

A short description of assay [5]: qHTS assay to identify small molecule antagonists of the estrogen related receptor signaling pathway with the pleiotropic PPARgamma coactivator (PGC) from Tox21 10K library - cell viability counter screen (AID 1224840; active = well fitted cell-killing curve with a large enough effect in the repeat runs, not every such curve was filed as active; note: nearly all actives have a fitted effect of over 40% in size; note: potency is the fitted concentration of half-maximal effect). The procedure, abridged:
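Seeded PGC/ERR cells (2,000/well, 6 h, 37 C/5% CO2) get compound by pin tool; 17.5 h incubation at 37 C; CellTiter-Fluor added, 30 min, fluorescence measured.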

For assay [6], the target named is Nuclear receptor subfamily 1 group I member 3 (Homo sapiens) (UniProt Q14994). Description: qHTS assay to identify small molecule antagonists of the constitutive androstane receptor (CAR) signaling pathway (AID 1224838).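 Note: HepG2 cells stably expressing hCAR with CYP2B6 luciferase reporter stimulated by CITCO; nearly all actives have a fitted effect of over 40% in size.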 The method, boiled down: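 Human hepatoma HepG2 cells expressing hCAR and a CYP2B6 promoter (2.2 kb) luciferase construct; compound titration (15 points) with 50 nM CITCO final, 24 h at 37 C/5% CO2; luminescence via ONE-Glo after 30 min at room temperature.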

For assay [7] the target is unchanged. The experiment in a line: qHTS assay to identify small molecule agonists of the constitutive androstane receptor (CAR) signaling pathway (AID 1224839). Note: nearly all actives have a fitted effect of over 15% in size. Note: potency is the fitted concentration of half-maximal effect. The method, boiled down: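 Cells were plated and incubated 4 hrs, then dosed with compounds at 15 concentrations. PK11195 was added to 0.75 uM final. After 24 hrs at 37 C, luciferase luminescence was measured.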

Assay [8] can be described thus: qHTS assay to identify small molecule antagonists of the estrogen related receptor signaling pathway with the pleiotropic PPARgamma coactivator (PGC) from Tox21 10K library (AID 1224841; call rule not given here; note: actives are mostly falling curves and most rising ones were filed inactive; nearly all actives have a fitted effect of over 50% in size; note: potency is the fitted concentration of half-maximal effect). The method, boiled down:
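Test chemicals dissolved in DMSO were applied to pre-incubated (6 h) PGC/ERR cells at 2,000 cells/well for an 18 h, 37 C treatment; reporter luminescence was then read using One-Glo.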

Assay [9] is described as follows: qHTS assay to identify small molecule agonists of the estrogen related receptor signaling pathway with the pleiotropic PPARgamma coactivator (PGC) from Tox21 10K library (AID 1224842). Note: nearly all actives have a fitted effect of over 15% in size. The method, boiled down:
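PGC/ERR reporter cell line, 2,000 cells per well, incubated 6 h at 37 C before 23 nL compound in DMSO was added. After 18 h at 37 C, One-Glo luminescence read following 30 min at room temperature.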

Results filed as inconclusive are left out. A number with no mark means an inactive call. Activity calls are given as the source filed them. Unless noted, calls come from the whole dose curve; as a rule, active = well fitted curve in the direction sought with a large enough effect in the repeat runs; inconclusive = weak or mixed curves; inactive = no such curve, though single readings can be large; an effect the other way counts as inactive or inconclusive.

Sequence of Luciferin 4-monooxygenase (Photinus pyralis) (P08659 whole entry, looked up): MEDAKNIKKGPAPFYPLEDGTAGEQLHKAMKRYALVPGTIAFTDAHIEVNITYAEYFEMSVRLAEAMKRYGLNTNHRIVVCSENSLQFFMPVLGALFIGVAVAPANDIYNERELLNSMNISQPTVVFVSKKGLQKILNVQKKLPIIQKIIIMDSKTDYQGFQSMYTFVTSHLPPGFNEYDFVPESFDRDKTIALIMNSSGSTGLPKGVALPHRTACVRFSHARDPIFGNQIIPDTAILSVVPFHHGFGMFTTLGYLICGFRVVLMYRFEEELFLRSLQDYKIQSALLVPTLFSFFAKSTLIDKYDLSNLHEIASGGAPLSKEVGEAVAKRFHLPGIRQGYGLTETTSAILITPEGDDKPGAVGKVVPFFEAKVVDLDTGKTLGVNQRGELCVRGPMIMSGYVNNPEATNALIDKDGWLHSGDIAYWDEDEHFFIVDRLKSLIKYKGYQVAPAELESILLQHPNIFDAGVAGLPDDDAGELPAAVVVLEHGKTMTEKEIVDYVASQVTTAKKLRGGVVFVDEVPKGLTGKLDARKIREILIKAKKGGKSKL
Sequence of Nuclear receptor subfamily 1 group I member 3 (Homo sapiens) (Q14994 whole entry, looked up): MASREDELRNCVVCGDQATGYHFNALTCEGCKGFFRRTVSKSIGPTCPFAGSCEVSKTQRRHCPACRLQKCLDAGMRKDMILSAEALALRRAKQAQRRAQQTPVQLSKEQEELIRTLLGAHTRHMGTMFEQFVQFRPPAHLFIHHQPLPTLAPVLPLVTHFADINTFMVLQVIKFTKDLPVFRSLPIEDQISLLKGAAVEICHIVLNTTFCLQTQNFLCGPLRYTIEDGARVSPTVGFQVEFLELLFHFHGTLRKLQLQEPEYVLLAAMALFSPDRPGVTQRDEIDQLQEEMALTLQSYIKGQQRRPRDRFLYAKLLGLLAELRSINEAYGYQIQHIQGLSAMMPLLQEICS

Regarding `C=CC(=O)NCOCC(C)C`, the Potency result in assay [1], in assay [2], in assay [3], in assay [4] and in assay [5] was “inactive” in each case.

Turning to `Cn1c(=O)c2c(ncn2CC(=O)O)n(C)c1=O`, the Potency entry in [1], in assay [2], in [3], in assay [4] and in [5] was “inactive” in each case.

Regarding `O=Cc1c(Cl)cccc1Cl`, the Potency entry in assay [1], in assay [2], in assay [3], in assay [6], in [7] and in assay [8] was “inactive” throughout. Further, the Potency result in [9] is “inactive”.

Regarding `CC(=O)Nc1ccccc1C`, the Potency entry in [1], in [2], in assay [3], in assay [6], in assay [7] and in assay [5] was “inactive” throughout. Moreover, the Potency result in assay [8] and in [9] was “inactive” each time.

Regarding `CC#N`, the Potency result in assay [1], in assay [2], in assay [3], in [4] and in assay [5] was “inactive” throughout.

Regarding `C/C(=N/NC(=O)c1ccncc1)C(=O)O`, the Potency entry in assay [1], in assay [2], in assay [3], in assay [6], in assay [7] and in assay [5] was “inactive” throughout.

With `O=C(O)Cc1ccc(-c2ccccc2)cc1`, the Potency result in assay [1], in assay [2], in [3], in [6], in assay [7] and in assay [5] was “inactive” throughout. The Potency entry in assay [8] and in [9] was “inactive” in each case.

On to `CC[C@@H]([C@H](C)O)n1ncn(-c2ccc(N3CCN(c4ccc(OC[C@@H]5CO[C@@](Cn6cncn6)(c6ccc(F)cc6F)C5)cc4)CC3)cc2)c1=O`, for which the Potency in assay [1] is 9.44 µM (active). The Potency entry in [2], in assay [6] and in assay [7] was “inactive” throughout.

In the case of `CCC(C)(O)CCC=C(C)C` (stereo not drawn), the Potency result in [1], in [2], in [3], in [4] and in assay [5] was “inactive” in each case.

On to `C=CC(=C)CCCC(C)(C)OC(C)=O`, for which the Potency result in assay [1], in [2], in assay [3], in assay [6], in [7] and in assay [5] was “inactive” throughout. The Potency result in assay [8] and in assay [9] was “inactive” each time.

As to `COc1ccccc1N=Nc1c(S(=O)(=O)O)cc2cc(S(=O)(=O)O)cc(NC(C)=O)c2c1O`, the Potency in [1] is 25.7 µM (active); in assay [2], 29.8 µM (active); in assay [3], 25.7 µM (active); in assay [4] it was 25.7 µM (active); in assay [5], 25.7 µM (active). Also, the Potency entry in [7] and in assay [9] was “inactive” throughout.

In the case of `CC(N)CN` (stereo not drawn), the Potency entry in assay [1], in [2], in assay [3], in assay [4] and in [5] was “inactive” throughout.

Turning to `O=c1[nH]c2ccc(S(=O)CCN3CCC(Cc4ccc(F)cc4)CC3)cc2o1` (stereo not drawn), the Potency result in assay [1], in assay [2], in assay [3], in assay [6], in assay [7] and in assay [5] was “inactive” throughout. Also, the Potency entry in [8] and in assay [9] was “inactive” throughout.

For the molecule `CO/N=C1\CN(c2nc3c(cc2F)c(=O)c(C(=O)O)cn3C2CC2)CC1CN` (stereo not drawn), the Potency result in assay [1], in assay [2], in assay [3], in assay [6], in assay [7] and in assay [5] was “inactive” each time. In assay [9], the Potency entry was “inactive”.

As to `CCOC(=O)C(C)Oc1ccc(Oc2nc3ccc(Cl)cc3o2)cc1` (stereo not drawn), the Potency entry in assay [1], in assay [3], in [4], in assay [6], in [5] and in assay [8] was “inactive” in each case. Further, in assay [9], the Potency entry was “inactive”. Further, in assay [2], the Potency is 39.9 µM (active).

On to `O=C(CS)OCCOC(=O)CS`, for which the Potency result in assay [1], in assay [2], in assay [3], in [6], in assay [7] and in assay [5] was “inactive” in each case. Moreover, the Potency result in assay [8] was “inactive”.

On to `CCCCCCOC(=O)C(C)C`, for which the Potency result in assay [1], in assay [2], in assay [3], in [4], in assay [5] and in assay [8] was “inactive” in each case. Besides, the Potency result in assay [9] was “inactive”.

With `CC1CC(=O)NN=C1c1ccc(NCC(C)(C)NCC(O)COc2cc(Cl)ccc2C#N)cc1` (stereo not drawn), the Potency entry in assay [1], in [2], in assay [3], in assay [6], in assay [7] and in assay [5] was “inactive” each time. For the same molecule, the Potency result in assay [8] and in [9] was “inactive” throughout.

With `CCC(C)=O`, the Potency entry in assay [1], in [2], in [3], in [5], in assay [8] and in [9] was “inactive” in each case.

In the case of `CCCOC(=O)c1ccc(C(=O)OCCC)nc1`, the Potency result in assay [1], in assay [3], in [6], in assay [7] and in assay [5] was “inactive” throughout. Also, in assay [2], the Potency was 35.6 µM (active).

Take `Cc1cc(OI)c(C(C)C)cc1-c1cc(C(C)C)c(OI)cc1C`: the Potency entry in assay [1], in [2], in [3], in assay [6] and in assay [7] was “inactive” each time.

Consider `CC1=C(/C=C/C(C)=C\C=C\C(C)=C\C(=O)O)C(C)(C)CCC1`, for which the Potency was 54.5 µM (active) in assay [1], 39.9 µM (active) in assay [2] and 24.3 µM (active) in assay [7]. For the same molecule, the Potency entry in assay [3] and in assay [6] was “inactive” each time.

On to `CCCCCCCCCOC(C)=O`, for which the Potency result in [1], in assay [2], in assay [3], in [6], in assay [7] and in assay [5] was “inactive” throughout.

On to `Cc1cc(S(=O)(=O)O)ccc1N=Nc1c(O)ccc2ccccc12`, for which the Potency in [1] was 30.6 µM (active); in assay [2], 25.2 µM (active); in assay [3], 48.6 µM (active); in assay [4] it was 34.4 µM (active); in assay [5], 34.4 µM (active). Further, the Potency result in [9] was “inactive”.

For `C[C@]12CCC(=O)C=C1C=C[C@@H]1[C@@H]2CC[C@@]2(C)[C@H]1CC[C@@]21CCC(=O)O1`, the Potency result in assay [1], in assay [2], in assay [3], in assay [4], in assay [7] and in assay [8] was “inactive” throughout. Moreover, the Potency entry in assay [9] is “inactive”.

With `CN1Cc2cc(C(=O)N3CCC(C4CCNCC4)CC3)ccc2N[C@@H](CC(=O)O)C1=O`, the Potency entry in assay [1], in assay [2], in [3], in [6], in [7] and in assay [5] was “inactive” each time. Moreover, the Potency entry in assay [8] and in [9] was “inactive” in each case.

With `CCOC(=O)/C=C/C(=O)O`, the Potency result in assay [1], in assay [2], in assay [3], in assay [6] and in assay [5] was “inactive” each time.

On to `CO[Si](C)(OC)OC`, for which the Potency entry in assay [1], in assay [2], in assay [3], in assay [4] and in [5] was “inactive” in each case.

As for `CC(C)CCCC(=O)O`, the Potency entry in [1], in assay [2], in assay [3], in assay [4], in assay [5] and in [8] was “inactive” throughout. In assay [9], the Potency entry was “inactive”.

Turning to `O=S(=O)(c1ccccc1)c1ccc(Cl)cc1`, the Potency result in [1], in assay [2], in assay [3], in assay [4], in assay [6] and in [5] was “inactive” throughout. In addition, the Potency entry in assay [9] is “inactive”.

For `Cc1cc2nc3ccc(=[N+](C)C)cc-3sc2cc1N`, the Potency is 2.66 µM (active) in assay [1]; 9.77 µM (active) in [2]; 21.1 µM (active) in [3]; 8.41 µM (active) in assay [7]; 2.66 µM (active) in assay [8]. Besides, the Potency result in assay [6] and in assay [9] was “inactive” each time.
